According to PubChem BioAssay (NCATS):
Inconclusive results are not listed. A call without a number means that no potency is given here. Values without a mark were called inactive. Active and inactive are the calls of the source. Unless noted, the call rests on the fitted dose curve; in most records, active means well fitted curve in the direction sought with a large enough effect; inconclusive means small, poorly fitted or top-dose-only effect, or another doubt; inactive means no such curve, though single readings can be large; an effect the other way counts as inactive or inconclusive.

How the values were obtained:
[1] = biological target: Calcium and integrin-binding protein 1 (Homo sapiens) (UniProt Q99828); test: Primary qHTS for Identification of Calcium Integrin Binding Protein 1 (CIB1) Competitor (AID 1508620);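 on activity change, negative = inhibition: GST tagged CIB1 binding a fluorescein labelled alphaIIb integrin peptide tracer; top concentration of the series differs between compounds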
Sequence of Calcium and integrin-binding protein 1 (Homo sapiens) (Q99828 whole entry, looked up): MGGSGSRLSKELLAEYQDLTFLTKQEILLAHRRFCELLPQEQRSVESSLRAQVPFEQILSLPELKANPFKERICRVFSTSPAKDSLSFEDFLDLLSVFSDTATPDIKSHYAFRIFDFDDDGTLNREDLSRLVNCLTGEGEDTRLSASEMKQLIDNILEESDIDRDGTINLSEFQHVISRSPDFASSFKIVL
In short: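 CIB1-GST (1 uM final) and compound incubated 15 min at room temperature before adding FITC-alphaIIb peptide tracer (100 nM final). Competition for binding read by fluorescence polarization (ex 480, em 540) after another 15 min at room temperature.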

[2] = A High-Content qHTS Against Drug Library for the Identification of Small Molecules that Inhibit DYT1 Early Onset Primary Dystonia-Associated Cell Pathology (AID 1645839; calls by dose curve)
In short: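 High-content imaging quantified EGFP-TorsinA mislocalization in HEK293-derived cells inducibly expressing DYT1 mutant torsinA, after 48 h exposure to compound given together with tetracycline induction. Cell count served as a toxicity channel alongside %pathology.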

[3] = biological target: Cytochrome P450 2D6 (Homo sapiens) (UniProt P10635); test: Cytochrome P450 family 2 subfamily D member 6 (CYP2D6) small molecule antagonists: luciferase biochemical (cell-free) qHTS assay (AID 1645840; active means well fitted curve in the direction sought with a large enough effect in the repeat runs; an effect the other way counts as inactive or inconclusive; further: nearly all actives have a fitted effect of over 55% in size)
Sequence of Cytochrome P450 2D6 (Homo sapiens) (P10635 whole entry, looked up): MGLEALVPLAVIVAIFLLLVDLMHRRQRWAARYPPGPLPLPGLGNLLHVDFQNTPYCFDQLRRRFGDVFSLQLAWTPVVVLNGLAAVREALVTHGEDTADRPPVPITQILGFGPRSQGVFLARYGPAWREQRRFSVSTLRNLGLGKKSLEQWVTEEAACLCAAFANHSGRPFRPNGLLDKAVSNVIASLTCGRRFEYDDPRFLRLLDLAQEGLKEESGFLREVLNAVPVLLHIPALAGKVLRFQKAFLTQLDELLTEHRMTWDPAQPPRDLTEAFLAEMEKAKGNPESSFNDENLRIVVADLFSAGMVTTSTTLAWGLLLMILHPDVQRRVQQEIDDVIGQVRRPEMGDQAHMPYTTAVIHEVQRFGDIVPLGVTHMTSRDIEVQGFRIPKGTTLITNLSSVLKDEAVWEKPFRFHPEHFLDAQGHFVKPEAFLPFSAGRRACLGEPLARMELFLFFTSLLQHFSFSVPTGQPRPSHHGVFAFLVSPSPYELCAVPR
In short: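 P450-Glo CYP2D6 system: proluciferin substrate converted by enzyme to luciferin, read by luminescence proportional to activity. Enzyme-substrate mix with compound 10 min at room temperature, then NADPH regeneration 1 h before detection reagent.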

[4] = biological target: Cytochrome P450 2C9 (Homo sapiens) (UniProt P11712); test: Cytochrome P450 family 2 subfamily C member 9 (CYP2C9) small molecule antagonists: luciferase biochemical (cell-free) qHTS assay (AID 1645842; active means well fitted curve in the direction sought with a large enough effect in the repeat runs; an effect the other way counts as inactive or inconclusive; further: nearly all actives have a fitted effect of over 55% in size)
Sequence of Cytochrome P450 2C9 (Homo sapiens) (P11712 whole entry, looked up): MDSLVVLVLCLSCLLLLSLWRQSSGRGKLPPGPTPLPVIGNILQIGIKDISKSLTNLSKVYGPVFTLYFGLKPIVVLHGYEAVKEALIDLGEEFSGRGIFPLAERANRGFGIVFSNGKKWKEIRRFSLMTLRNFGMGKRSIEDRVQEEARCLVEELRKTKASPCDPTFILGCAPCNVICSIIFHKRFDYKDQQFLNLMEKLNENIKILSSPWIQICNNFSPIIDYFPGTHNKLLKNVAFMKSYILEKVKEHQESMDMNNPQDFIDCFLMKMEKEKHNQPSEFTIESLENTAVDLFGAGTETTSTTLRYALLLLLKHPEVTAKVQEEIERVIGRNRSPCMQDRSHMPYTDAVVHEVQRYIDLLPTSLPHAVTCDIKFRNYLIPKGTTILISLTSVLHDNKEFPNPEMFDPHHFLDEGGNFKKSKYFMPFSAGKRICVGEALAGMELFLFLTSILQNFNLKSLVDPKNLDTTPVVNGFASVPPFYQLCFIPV
In short: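 P450-Glo CYP2C9 system: proluciferin substrate with enzyme in mix containing 0.4% BSA, 10 min at room temperature, then NADPH regeneration solution added and incubated 1 h at 37C. Detection reagent stopped reaction; luminescence read after 20 min as RLU.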
Potency means the concentration at half of the fitted maximal effect.

CC(c1ncncc1F)C(O)(Cn1cncn1)c1ccc(F)cc1F (stereo unspecified)
Potency [1]: inactive

COC(=O)N[C@H](C(=O)N1[C@@H]2CC[C@@H](C2)[C@H]1c1nc2ccc(-c3ccc4c(c3)C(F)(F)c3cc(-c5cnc([C@@H]6CCC7(CC7)N6C(=O)[C@@H](NC(=O)OC)C(C)C)[nH]5)ccc3-4)cc2[nH]1)C(C)C
Potency [1]: inactive

CO[C@H]1C[C@@H]2CC[C@@H](C)[C@@](O)(O2)C(=O)C(=O)N2CCCC[C@H]2C(=O)O[C@H]([C@H](C)C[C@@H]2CC[C@H](n3cnnn3)[C@H](OC)C2)CC(=O)[C@H](C)/C=C(\C)[C@@H](O)[C@@H](OC)C(=O)[C@H](C)C[C@H](C)/C=C/C=C/C=C/1C
Potency [1]: inactive

COC1C(=O)CCC2(CO2)C1(O)C1(C)OC1CC=C(C)C (stereo unspecified)
Potency [1]: inactive

O=C(NCC(O)CO)c1ccncc1Nc1ccc(I)cc1F (stereo unspecified)
Potency [1]: inactive

C[C@@H]1O[C@@H](O[C@H]2[C@H](OC(=O)[C@]34CCC(C)(C)C[C@H]3C3=CCC5[C@@]6(C)C[C@H](O)[C@H](O[C@@H]7O[C@H](CO)[C@@H](O)[C@H](O)[C@H]7O)[C@@](C)(CO)C6[C@H](O)C[C@@]5(C)[C@]3(C)C[C@H]4O)OC[C@H](O)[C@@H]2O)[C@H](O)[C@H](O)[C@H]1O[C@@H]1OC[C@@H](O)[C@H](O[C@H]2OC[C@](O)(CO)[C@H]2O)[C@H]1O (stereo partly specified)
activity change, negative = inhibition [1]: 3.47% [at 12.4 µM]

CC#CC(=O)N1CCC[C@H]1c1nc(-c2ccc(C(=O)Nc3ccccn3)cc2)c2c(N)nccn12
Potency [1]: inactive

Nc1ccccc1N
Potency [1]: 100 µM (active) | Potency [2]: 35.5 µM (active) | Potency [3]: 14.6 µM (active) | Potency [4]: 35.6 µM (active)
